# Bioassay records (PubChem)
# Most compounds without a hit are left out; they make up all but 7.4% or so of the library.
# hDAT+cocaine – modulates human dopamine transporter uptake under cocaine. Q01959. LLC-PK1 hDAT cells, [14C]-dopamine uptake with cocaine IC80; actives deviate in either direction. B-score at 10 µM. hit rate 1.3% among 110,000;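 active means Z score or B-score, a plate-position-corrected score, falls beyond the plate's 99.7% confidence bounds, in either direction; inactive means both scores lie inside the 99.7% bounds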;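 further: scored against the spread of the other compound wells on the same plate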
# FXIIa inh mix – inhibitors of human coagulation factor XIIa, pooled mixtures | P00748 | purified FXIIa, fluorogenic substrate | inhibition, % at 5 µM | hit rate 0.2% among 62,000 | AID 684;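 further: 0% = enzyme without compound and 100% = no enzyme blank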
# M1 agonist – M1 muscarinic receptor agonism; CHO-M1 cells, Fluo-4 calcium fluorescence, agonist mode; active compounds read high; B-score at 10 µM; hit rate 3% among 64,000;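 active means fluorescence rise, raw or as B-score row- and column-corrected plate score, outside the 99.7% band of its plate's samples, either direction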
# M1 antagonist – M1 muscarinic receptor (rat) antagonism; hit rate 3.4% among 64,000; CHO-M1 cells, Fluo-4 calcium, ACh EC80 antagonist mode; active compounds read low; B-score at 10 µM; AID 628; P08482;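 active means calcium fluorescence response, raw or row-and-column corrected B-score, differing from the plate sample mean either way at a set confidence level, mostly lower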
# FXIa mix inh – factor XIa (human) inhibition, mixture screen. purified FXIa, fluorogenic substrate, pooled mixtures. inhibition, % at 5 µM. hit rate 0.19% among 62,000. AID 680;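 further: each value is inhibition by a whole ten-compound pool holding the compound; 0% = enzyme with no mixture and 100% = wells lacking enzyme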
# Target sequence (P03951 19-387 limits assumed): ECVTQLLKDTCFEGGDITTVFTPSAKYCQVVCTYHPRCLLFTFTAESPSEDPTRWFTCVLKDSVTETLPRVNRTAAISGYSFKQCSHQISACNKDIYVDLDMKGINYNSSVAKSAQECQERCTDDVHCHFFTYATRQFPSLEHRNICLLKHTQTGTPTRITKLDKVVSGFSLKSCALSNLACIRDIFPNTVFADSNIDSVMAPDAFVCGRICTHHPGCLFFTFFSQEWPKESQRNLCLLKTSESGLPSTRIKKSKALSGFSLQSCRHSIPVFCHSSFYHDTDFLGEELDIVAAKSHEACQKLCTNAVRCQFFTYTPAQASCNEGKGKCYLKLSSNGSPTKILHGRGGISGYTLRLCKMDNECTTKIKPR
# Target sequence (P03951 388-625 limits assumed): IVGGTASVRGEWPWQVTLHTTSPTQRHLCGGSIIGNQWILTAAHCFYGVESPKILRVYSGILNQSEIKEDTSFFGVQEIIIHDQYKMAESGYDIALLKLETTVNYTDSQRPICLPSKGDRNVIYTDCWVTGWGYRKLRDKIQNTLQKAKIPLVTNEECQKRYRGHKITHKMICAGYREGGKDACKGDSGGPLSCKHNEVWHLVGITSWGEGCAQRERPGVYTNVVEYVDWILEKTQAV
# D1 allo mod – allosteric modulators of human D1 dopamine receptor | hit rate 5.9% among 58,000 | HEK293 D1, CRE-luciferase, dopamine EC30 potentiation; actives deviate in either direction | AID 641 | B-score at 10 µM | P21728;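 active means luminescence count or its row- and column-corrected plate score outside the 99.7% band of the plate's sample wells, on either side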
# * marks the source's active call; other numbers are inactive results; nt = no result given. Unless noted, no stated cut-off is given here; in the data, active means inhibition above about 20% (passing the limit was not always enough); inactive means the rest.
SMILES,hDAT+cocaine,FXIIa inh mix,M1 agonist,M1 antagonist,FXIa mix inh,D1 allo mod
O=C(c1ccc([N+](=O)[O-])cc1)N(Cc1ccc(Cl)cc1)N1C(=O)CCCC1=O,-6.6*,nt,nt,nt,nt,nt
Cc1cc(C)n(-c2ccc(C(=O)Nc3ccccn3)cc2)n1,0.46,6,-0.8,0.21,2,-4.1*
CCCn1nc(NC(=O)c2cccs2)c2cc3cc(OC)ccc3nc21,0.42,-2,3.6*,-1.4,-2,0.18
C=CCn1c(=O)c2ccccc2n2c(SCc3nc4ccccc4s3)nnc12,3.6*,nt,nt,nt,nt,nt
COc1ccc(CCNC(=O)C/C(C)=N/NC(=O)c2ccc(N)cc2)cc1OC,-3.1*,nt,nt,nt,nt,nt
CCOC(=O)N1CCN(S(=O)(=O)c2cc(OCC)ccc2OCC)CC1,0.55,8,-0.9,0.43,7,-0.15
O=C(Nc1ccc(Cl)cc1)c1ccc2c(c1)S(=O)(=O)c1ccccc1C2=O,0.063,nt,nt,nt,nt,nt
O=C(CN1C(=O)c2ccccc2S1(=O)=O)N1CCN(c2ccccc2)CC1,0.11,5,-1.3,-0.5,1,-0.58
CCCn1c(CN(Cc2ccccc2)Cc2ccccc2)nc2c1c(=O)n(C)c(=O)n2C,-2.2,5,0.46,-1.6,6,-0.016
Cc1cc(C)n2nc(SCC(=O)NCc3ccco3)nc2n1,-0.25,-18,-0.71,0.78,11,-0.74
Cc1ccc(Nc2c3c(nc4ncnn24)CC(C)CC3)cc1 (stereo not given),1.4,nt,nt,nt,nt,nt
Cc1ccc(N2C(=O)CC(Sc3ncn[nH]3)C2=O)cc1C (stereo not given),-3.1*,nt,nt,nt,nt,nt
CCOC(=O)c1cc(-c2ccccc2)nc2c1c(C)nn2-c1ccccn1,1,nt,nt,nt,nt,nt
C=C1CCN([C@H](C(=O)NCc2ccc(Cl)c(Cl)c2)C(C)C)S(=O)(=O)c2ccccc21,0.052,nt,nt,nt,nt,nt
COc1ccc(C(=O)/C=C\N2CCOCC2)cc1,-2.7*,-14,-0.16,-0.14,5,-0.33
COc1ccc(OC)c(C2=Nn3c(nnc3-c3cc(OC)c(OC)c(OC)c3)SC2)c1,1.2,-1,3.3*,-0.00012,8,0.98
COc1ccc(OC)c(C2C(C(=O)c3cc4ccccc4o3)=C(O)C(=O)N2c2cc(C)on2)c1 (stereo not given),3.8*,8,-0.88,-0.18,6,0.063
Cn1nc(-c2ccc(Cl)cc2)c2cc(C(=O)N3CCCC3)sc21,0.86,-2,-0.017,0.49,2,-3.2*
CCn1c(=O)n(CC)c2cc([N+](=O)[O-])ccc21,-0.57,nt,nt,nt,nt,nt
O=C(/C=C/Nc1ccccc1Br)c1ccccn1,0.012,-19,-0.0025,0.054,10,-8.1*
Cn1ccnc1SCc1cn2cc(Br)ccc2n1,-8.7*,5,0.42,-0.21,6,-4.7*
COc1cccc(-c2nc(-c3ccccn3)no2)c1OC,-0.27,6,0.17,0.21,4,nt
O=C1CCC2c3ccc4ccccc4c3CCN12 (stereo not given),-0.87,nt,nt,nt,nt,nt
N#CC(c1ccc(Cl)cc1)c1ccc2c(C(F)(F)F)cc(C(F)(F)F)nc2n1 (stereo not given),-3.7*,nt,nt,nt,nt,nt
Cc1ccc(-c2nn3nnnc3c3ccccc23)cc1C,-0.89,nt,nt,nt,nt,nt
SMILES,hDAT+cocaine,FXIIa inh mix,M1 agonist,M1 antagonist,FXIa mix inh,D1 allo mod
CCOc1ccc(CN(C(=O)c2ccco2)C2CCS(=O)(=O)C2)cc1 (stereo not given),0.0071,-3,0.33,-0.16,-41,0.46
CCCCOC(=O)c1cc(-c2ccc(/C=N/n3cnnc3)o2)ccc1Cl,0.48,nt,nt,nt,nt,nt
Cc1c(NC(=O)CCSc2ccc(Cl)cc2)c(=O)n(-c2ccccc2)n1C,1.3,nt,nt,nt,nt,nt
CC(=O)c1ccc(NS(=O)(=O)Cc2ccc(Cl)cc2)cc1,3.2*,nt,nt,nt,nt,nt
COc1ccc(-c2cc3nc4c(c(N5CCC6(CC5)OCCO6)n3n2)CCCC4)cc1,nt,15,-0.19,-0.76,0,3.7*
CCOc1ccc(-c2cn(CCC#N)cn2)cc1,0.75,0,1.1,2.1*,5,0.062
CCCSc1nc(SCC(=O)NCc2ccccc2)c2c3c(sc2n1)COC(C)(C)C3,-0.67,nt,nt,nt,nt,nt
CCOC(=O)c1cc2c(=O)n3cccc(C)c3nc2n(Cc2ccco2)c1=NC(=O)c1ccccc1,0.47,nt,nt,nt,nt,nt
C=CCOC(=O)C1=C(C)Nc2ncnn2C1c1cc(Br)ccc1F (stereo not given),0.22,-1,0.95,0.3,3,0.23
CCCn1nnnc1SCC(=O)N1CCOCC1,-0.13,-13,nt,nt,6,-0.88
